From PubChem BioAssay AID1233 (SRMLSC, 2008)
Results with a measured potency or affinity are listed apart. Calls of active or inactive are those of the source.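 The calls were made as follows: active = a dose-response curve fit returns a half-maximal inhibitory concentration, extrapolated values included; inactive = the fit returns no such concentration.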

biological target: HMG-CoA reductase [Enterococcus faecalis] (UniProt Q9FD70); experiment: inhibitors of E. faecalis class II HMGR, confirmation, biochemical, Enterococcus faecalis (AID 1233); details: purified E. faecalis HMGR, NADPH absorbance 340 nm kinetics; series mostly up to 100 µM

Compound | outcome
CCOc1ccc(OCCCC(=O)Nc2nc3ccccc3[nH]2)cc1 | inactive
CNC(=S)N/N=C(\C)c1ccc(N2CCOCC2)cc1 | inactive
COc1ccc(CC(=O)OCc2cc(=O)n3cc(Br)ccc3n2)cc1OC | inactive
Cc1ccc(OCC(O)CN2C(=O)NC(C)(C)C2=O)cc1 (stereo not given) | inactive
CN(C)c1ccc(N=C/C=C2\N(C)c3ccccc3C2(C)C)cc1 | inactive
COc1ccc(/C=C(/C#N)S(=O)(=O)c2ccc(C)cc2)cc1 | inactive
O=C(Nc1ccc2c(c1)OCO2)c1noc2c1CCCCC2 | inactive
Brc1c(NC2=NCCN2)ccc2nccnc12 | inactive
O=C(O)C1CCCNC1 (stereo not given) | inactive
Cc1ccc2nsnc2c1N | inactive
CCNC(=O)CSc1nc2cc([N+](=O)[O-])ccc2n1-c1cccc(C(F)(F)F)c1 | inactive
COc1ccc(N2CC(C)(C)C2=O)cc1 | inactive
CC(C)NC(=O)CSc1nc2ccccc2n1CC(=O)N(C(C)C)C(C)C | inactive
O=C1NCCCC1C(=O)Nc1ccccc1C(F)(F)F (stereo not given) | inactive
COC(=O)c1ccccc1NC(=O)CSc1nnc(CNS(=O)(=O)c2ccc(C)cc2)n1C | inactive
COC(=O)C1=C(CSc2nc3c(cc2C#N)CN(C)CC3)OC(N)=C(C#N)C1c1ccc(F)cc1 (stereo not given) | inactive
CC(C)(C)C(=O)N1CCC[C@H]1C(O)(c1ccccc1)c1ccccc1 | inactive
COc1ccc(CCNC2=CC(=O)N(c3ccc(F)cc3)C2=O)cc1 | inactive
COc1ccc(C(=O)NCCc2nnc(SCC(=O)Nc3ccccc3F)n2C)cc1 | inactive
Cc1ccc(C(=O)O)cc1S(=O)(=O)N1CCC(C(=O)O)CC1 | inactive
